Most compounds without a hit are left out; they make up all but 7.9% or so of the library.
HCV inh: inhibitors of hepatitis C virus infection; AID 651820; Huh7.5.1 HCVcc-Cre infection, luciferase reporter, 44 h; hit rate 3.4% among 340,000; Potency, µM (top dose mostly 41.8 µM), usual class: inhibitors; active = well fitted inhibition curve with a large enough effect; inconclusive = small, poorly fitted or top-dose-only effect, or another doubt; inactive = no such curve, though single readings can be large or run the other way
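A cell-based infection assay in which seeded cells (1,000 per well) receive test compound after 4 h, are inoculated with HCVcc-Cre at approximately 0.5 moi, and are incubated 44 h before luminescence detection.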
LASV entry inh: blocks Lassa virus binding to or entry into cells; hit rate 1.2% among 300,000; Lassa virus pseudotype entry inhibition, cell reporter; Potency, µM (series often up to 37.9 µM), actives largely listed as inhibitors; AID 540256; calls by dose curve; tested in HEK293 cells; note: nearly all actives have a fitted effect of over 50% in size
HCMV antiviral: blocks human cytomegalovirus replication. activity change, negative = inhibition, % at 57.5 µM. hit rate 4.5% among 410,000. AID 1259415. HFF cells, HCMV-luciferase reporter, 72 h; active compounds read low; in the data active = activity change below about -60%; inconclusive = no clear call, values can overlap the other calls; inactive = above about -39%
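Inhibition of viral replication was scored as loss of reporter luminescence in HFFs infected with HCMV-luciferase (MOI 1 PFU/cell) for 72 h; compounds tested at 2 doses, normalized to buffer and Salinomycin controls.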
FMDV antiviral: blocks foot and mouth disease virus | FMDV antiviral cell-based qHTS | Potency, µM (titrated, usually from 57.9 µM), usual class: inhibitors | hit rate 1.2% among 410,000 | AID 1159524; calls by dose curve; tested in HEK293T cells; note: read-out not given here; nearly all actives have a fitted effect of over 45% in size
MARV entry inh: Marburg virus entry inhibition. Marburg virus pseudotyped entry inhibition, cell reporter. AID 540276. Potency, µM (series often up to 37.8 µM), hits mostly inhibitors. hit rate 1.8% among 300,000; calls by dose curve; tested in HEK293 cells
Large screens that a line does not name were inactive.

CSc1ccccc1NC(=O)CSCc1ccc(C)cc1	LASV entry inh inconclusive, MARV entry inh inconclusive
Cc1cc(N)n2nc(-c3ccccc3)cc2n1	LASV entry inh inconclusive, MARV entry inh 8.9µM
CCOc1ccc2cc(C#N)c(SCC(=O)N3CCOCC3)nc2c1	HCV inh inconclusive
Cc1cc(C)n(-c2nc3ccccc3c(=O)n2OCC#N)n1	HCV inh inconclusive, LASV entry inh inconclusive, HCMV antiviral -88.9, MARV entry inh 7.94µM
O=C(O)c1ccc(O)c2ncccc12	none (no result: HCV inh, LASV entry inh, MARV entry inh)
COc1cccc(CN2CCC2(C)C(=O)Nc2ccc3c(c2)OCO3)c1F (stereo not given)	none (no result: HCV inh, LASV entry inh, MARV entry inh)
CCOc1ccc(CCNC(=O)C2=C(C)C(=O)OC23CCCCC3)cc1OCC	none
CC12CCC3c4ccc(O)cc4CCC3C1CCC2O (stereo not given)	none (no result: HCV inh, LASV entry inh, HCMV antiviral, MARV entry inh)
CCN(CC)S(=O)(=O)c1ccc(N2CCOCC2)c(NC(=O)c2cc3ccccc3o2)c1	HCMV antiviral -73 (no result: HCV inh, LASV entry inh, MARV entry inh)
CC(C)c1ccc(NC2CCCN(C(=O)c3ccsc3)C2)cc1 (stereo not given)	FMDV antiviral inconclusive (no result: LASV entry inh, MARV entry inh)
C[C@@H](CSc1ccccc1)CN1CC[C@H](O)CCC1=O	none (no result: LASV entry inh, MARV entry inh)
CN(CCO)C[C@H](O)Cn1cnc2c1c(=O)n(C)c(=O)n2C (tested in a mixture with another compound)	none (no result: HCV inh, LASV entry inh, HCMV antiviral, FMDV antiviral)
O=[N+]([O-])c1cc2cccnc2c2ncccc12	HCV inh inconclusive, HCMV antiviral -97 (no result: LASV entry inh, MARV entry inh)
CC(C)(C)NC(=O)C(c1c[nH]c2ccccc12)N(C(=O)Cn1nnc(-c2ccc(Cl)cc2)n1)c1ccccc1F (stereo not given)	HCV inh 10µM, LASV entry inh inconclusive, HCMV antiviral inconclusive, MARV entry inh inconclusive
O=C1CN(S(=O)(=O)Cc2ccccc2)C[C@@H]2[C@H](c3ccc(Br)cc3)[C@@H](CO)N12	none (no result: HCV inh, LASV entry inh, FMDV antiviral, MARV entry inh)
CCc1nnc(NC(=O)COc2ccc(N(C)S(=O)(=O)c3ccc(C)cc3)cc2)s1	HCMV antiviral -102.4 (no result: LASV entry inh, MARV entry inh)
CCOC(=O)c1c(C)[nH]c(C)c1S(=O)(=O)N1CCCC(C(=O)N2CCN(c3ccccc3)CC2)C1 (stereo not given)	none (no result: HCV inh, MARV entry inh)
CCN(CC)C(=O)c1ccc(S(=O)(=O)N2CCC(c3nc4ccccc4s3)CC2)cc1	HCV inh 2.5µM, LASV entry inh inconclusive, HCMV antiviral -96, MARV entry inh inconclusive (no result: FMDV antiviral)
COc1ccc(C2C(C#N)=C(N)Oc3cc(N)ccc32)cc1 (stereo not given)	none (no result: LASV entry inh, MARV entry inh)
Cc1cc(OCc2cc(C(=O)N3CCN(C)C(=O)[C@@H]3C)no2)cc(C)c1Cl	HCV inh 13µM, HCMV antiviral inconclusive, FMDV antiviral inconclusive (no result: LASV entry inh, MARV entry inh)
N#Cc1cn(C2OC(CO)C(O)C2O)c2ncnc(N)c12 (stereo not given)	HCV inh inconclusive, LASV entry inh 0.63µM, HCMV antiviral -100, MARV entry inh inconclusive
Cc1sc(NC(=O)c2ccco2)c(C(c2cccnc2)N2CCN(C)CC2)c1C (stereo not given)	HCV inh inconclusive, LASV entry inh inconclusive, MARV entry inh inconclusive
Cc1cccnc1N(C(=O)Nc1cccc(Cl)c1)C1=NCC(C)(C)S1	HCMV antiviral -62
COc1ccccc1-c1nnc2sc(-c3ccc(N(C)C)cc3)nn12	HCV inh inconclusive, LASV entry inh inconclusive, HCMV antiviral -93, MARV entry inh inconclusive
Cc1ccc(C)c(N2CCN(C(=O)C3CCN(S(=O)(=O)c4cn(C)cn4)CC3)CC2)c1	none (no result: HCV inh, MARV entry inh)
COc1ccc(Br)cc1CNC(=O)c1ccc2c(c1)nc1n2CCCCC1	LASV entry inh inconclusive, HCMV antiviral -60 (no result: HCV inh, MARV entry inh)
Cc1cccc(-n2c(O)c(C=NCc3ccccn3)c3ccccc3c2=O)c1	none
C=CCNC(=O)CN1CCC(n2c(C)nc3cc(C(F)(F)F)ccc32)CC1	none
CCOc1ccc(NC(=O)CN2C(=O)COc3ccc(S(=O)(=O)Nc4ccccc4)cc32)cc1	none (no result: HCV inh, MARV entry inh)
CCOC(=O)c1cccc(NC(=O)C2CCN(c3nnc(C)c4c(C)n(-c5ccccc5)nc34)CC2)c1	none (no result: HCV inh, MARV entry inh)
COc1ccc(C(=O)NCc2oc(-c3ccccc3)cc2C(=O)O)cc1	HCMV antiviral -86
Cc1ccc2nc(N(CCN(C)C)C(=O)C3CCN(S(=O)(=O)c4cccs4)CC3)sc2c1	none (no result: HCV inh, LASV entry inh, MARV entry inh)
CCOP(=O)(OCC)c1nc(-c2ccc(Cl)cc2Cl)oc1N1CCCCC1	HCV inh inconclusive, LASV entry inh 6.3µM, HCMV antiviral inconclusive, MARV entry inh inconclusive
CCCCN(c1ccccc1)S(=O)(=O)c1cccc2cccnc12	none (no result: LASV entry inh, MARV entry inh)
CCn1c2ccccc2c2nc3cc(S(=O)(=O)N4CCOCC4)ccc3nc21	HCV inh 10µM, LASV entry inh inconclusive, MARV entry inh inconclusive (no result: HCMV antiviral)
COc1cc(NC(=O)C2CC(c3cccc(OC)c3OC)=NO2)cc(OC)c1OC (stereo not given)	HCV inh 1.1µM, LASV entry inh inconclusive, FMDV antiviral inconclusive, MARV entry inh inconclusive (no result: HCMV antiviral)
O=C(CSc1ccc(S(=O)(=O)N2CCCC2)cn1)Nc1ccc([N+](=O)[O-])cc1C(F)(F)F	HCV inh 13µM, FMDV antiviral inconclusive, MARV entry inh inconclusive
Cc1noc2ncnc(N3CCCC3)c12	none (no result: LASV entry inh, MARV entry inh)
CC1=C(C(=O)Nc2cc(C(=O)N3CCC(C)CC3)ccc2C)SCCO1	HCMV antiviral -63.4 (no result: LASV entry inh, MARV entry inh)
COc1ccc(C2=NN(CC(=O)NCCc3ccccc3)C(=O)CC2)cc1	none (no result: HCV inh, MARV entry inh)
CCNC(=S)N(CCc1c(C)[nH]c2ccc(Cl)cc12)Cc1ccco1	HCV inh 10µM, LASV entry inh 7.94µM, HCMV antiviral inconclusive, FMDV antiviral inconclusive, MARV entry inh inconclusive
NS(=O)(=O)c1ccc(CCNC(=O)CN2CCC(Cc3ccccc3)CC2)cc1	HCV inh inconclusive, HCMV antiviral -76.1, MARV entry inh inconclusive
COc1ccc(-c2cc(-c3ccccc3)nc(SCC(=O)CC(=O)OC(C)C)c2C#N)cc1	none (no result: HCV inh)
CC(=O)c1ccc(NC(=O)COCc2cc(-c3ccco3)on2)cc1	none (no result: HCV inh, MARV entry inh)
COC(=O)C1=C(C)N(Cc2ccco2)C(=O)/C1=C\c1ccc(N(C)C)cc1	MARV entry inh inconclusive
COc1cc2c(c(OC)c1OC)-c1ccc(OC)c(=O)cc1C(NC(=O)c1ccccc1)CC2 (stereo not given)	LASV entry inh inconclusive, HCMV antiviral -74.5, MARV entry inh inconclusive
O=[N+]([O-])c1cc2c(cc1Br)-c1ccccc1C2	none (no result: HCV inh, LASV entry inh, MARV entry inh)
CCN(CC(=O)NC(C)(C)C)C(=O)c1ccccc1SCC(=O)NC1CCCCCCC1	none (no result: HCV inh)
CC(=O)N1CCN(c2ccc(Nc3ncnc4c3oc3ccccc34)cc2)CC1	HCV inh inconclusive, LASV entry inh inconclusive, HCMV antiviral inconclusive, FMDV antiviral 28µM, MARV entry inh inconclusive
Cc1cc(SC#N)cc(C)c1NC(=O)CCl	HCMV antiviral -83
CCC(C)C(NC(=O)C(Cc1ccc(O)cc1)NC(=O)OCc1ccccc1)C(=O)OC (stereo not given)	HCMV antiviral inconclusive (no result: HCV inh, LASV entry inh, MARV entry inh)
Cc1cccc(OCC(O)Cn2c(=N)n(Cc3ccccc3)c3ccccc32)c1 (stereo not given)	HCV inh inconclusive, FMDV antiviral inconclusive (no result: LASV entry inh, MARV entry inh)
CC(C)=CCNc1ncnc2c1c(C#N)cn2C1OC(CO)C(O)C1O (stereo not given)	HCV inh inconclusive
O=C(c1ccc(S(=O)(=O)N2CCCCC2)cc1)N1CCCC(C(F)(F)F)C1 (stereo not given)	none
Cc1ccc(OCc2ccc(C(=O)Nc3c(C)nn(Cc4c(F)c(F)c(F)c(F)c4F)c3C)o2)c([N+](=O)[O-])c1	HCV inh 16µM, LASV entry inh inconclusive, FMDV antiviral inconclusive, MARV entry inh 16µM
O=c1c2ccccc2nc(SCc2nnc(-c3ccccc3Br)o2)n1Cc1ccco1	HCV inh 13µM, LASV entry inh inconclusive (no result: FMDV antiviral)
CC1(C)CC(=O)c2cc(C(=O)N3CCCC(C)(C)C3)c(=O)n(-c3ccccc3)c2C1	HCMV antiviral -77

From PubChem
